These results are taken from PubChem BioAssay.

For this experiment, the system named is Wnt5a (protein binding on small-molecule microarray). Kind of experiment: small molecules binding Wnt5a protein – biophysical, small-molecule microarray, 635/667 nm fluorescence, primary screen (AID 1142).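 Further: fluorescence read at 667 nm with signal to noise per printed feature.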 The following applies: 635 nm fluorescence, higher = more signal.
The compound `COC(=O)CC=C[C@@H](C)[C@@H](C=NOC(C)CN1CCCCc2nc(C)c(C)cc21)OC` (stereo partly specified) showed a composite z-score of 0.263.
For `CCOC(=O)[C@H](CC(C)C)NC(=O)CCC1CC(OC(=O)NCc2ccc3c(c2)OCO3)CC2(CCCC(COC(=O)NCCc3ccc(Cl)cc3)O2)O1` (stereo partly specified), the composite z-score is 0.277.
For `CC(CCN1CCc2nc(-c3ccccc3)c(-c3ccccc3)cc2C1)=NO[C@H](C)c1cn([C@H](CO)Cc2ccccc2)nn1`, the composite z-score is 0.136.
For the compound `CC(CCC(=O)OC[C@H]1O[C@H](C#Cc2ccccc2)C=C[C@@H]1Oc1ccc(C)cc1)=NO[C@H](C)c1cn([C@@H]2COC[C@H]2O)nn1`, the composite z-score is -0.0352.
As for `CC(CCN1CCc2nc(-c3ccccc3)c(-c3ccccc3)cc2C1)=NOC(C)CN1CCCc2nc(C)c(C)cc21` (stereo unspecified), the composite z-score is 0.281.
The compound `CCC1=NOC(CCC2CC(OC(=O)NCc3cccc4c3OCO4)CC3(CCCC(COC(=O)NCCc4ccc(Cl)cc4)O3)O2)C1` (stereo unspecified) had a composite z-score of -0.165.
Consider `CCOC(=O)CCN1C(=O)[C@H]2[C@@H]3C(=CC[C@H]2C1=O)C(=O)[C@H]1O[C@H]1[C@H]3O`, for which the composite z-score is -0.544.
On to `CON=C(C)CCC(=O)OC[C@H]1O[C@H](C#Cc2ccccc2)C=C[C@@H]1Oc1ccc(C)cc1`, for which the composite z-score worked out at 0.0488.
Next, `Cc1cc2c(nc1C)CCCCN2CC(O)CN1CCCc2nc(-c3ccc(Br)cc3)ccc21` (stereo unspecified): 0.0684; `COC(=O)[C@H](C)NC(=O)CCC1CC(OC(=O)NCc2cccc3ccccc23)CC2(CCCC(COC(=O)NCCc3ccccc3OC)O2)O1` (stereo partly specified): 0.259.
Turning to `CC#CCOCCC=C1c2ccccc2[C@@H](OC)[C@@H]1C`, the composite z-score was 0.179.
In turn, `CCO[C@H](c1cc(OC)cc([N+](=O)[O-])c1OC)[C@H](C)[C@@H](OC)[C@H](C)C=CCC(=O)OC` displayed a composite z-score of 0.018.
The compound `O=C1[C@H]2[C@H]3[C@H](O)[C@H](O)CC(=NOC[C@@H](O)COCc4ccco4)[C@@H]3CC[C@H]2C(=O)N1c1cccc(Oc2ccccc2)c1` displayed a composite z-score of -0.403.
Consider `COC(=O)[C@@H]1CC[C@H](C)[C@@H](c2ccc(Br)cc2)N1C[C@@H](O)CN=[N+]=[N-]`, for which the composite z-score came to 0.538.
In the case of `CCOC(=O)[C@H](Cc1ccccc1)NC(=O)CCC1CC(OC(=O)NCc2cccc3ccccc23)CC2(CCCC(COC(=O)NCC3CCCCC3)O2)O1` (stereo partly specified) it was 0.297.
In the case of `C#CCCCON=C1[C@H]2CCn3c(=O)n([C@@H](CC)c4ccccc4)c(=O)n3[C@H]2[C@H](O)[C@@H]2O[C@H]12`, the composite z-score worked out at 0.352.
Take `C[C@@H]1C=CCC(=O)OC[C@H](C)C(=O)N[C@@H](Cc2ccccc2)C(=O)OC1`: the composite z-score worked out at 0.033.
In turn, `Cc1ccc2[nH]c3nc(CCCn4ccnc4-c4ccccc4)nnc3c2c1` had a composite z-score of 0.181.
Compound `CC(CCN1CCc2nc(-c3ccccc3)c(-c3ccccc3)cc2C1)=NO[C@@H](C)c1cc(-c2c(C)cc(C)cc2C)no1` yielded a composite z-score of -0.405.
In the case of `O=C1[C@H]2CCn3c(=O)n(Cc4cc5c(cc4Cl)OCO5)c(=O)n3[C@H]2[C@H](O)[C@@H]2O[C@H]12` it was -0.509.
The compound `CCCNC(=O)OC[C@H]1O[C@H](CCON=C[C@@H](NS(=O)(=O)c2ccc(C)cc2)[C@H](C)C=CCC(=O)OC)C=C[C@@H]1Oc1ccc(OC)cc1` registered a composite z-score of -0.208.
Take `CCN1C(=O)[C@H]2[C@H]3[C@H](O)[C@H](O)CC(=NOCC[C@@H]4C=C[C@H](OC(C)=O)[C@@H](COC(C)=O)O4)[C@@H]3CC[C@H]2C1=O`: the composite z-score came to 0.0885.
Take `COc1ccc(O[C@H]2C=C[C@@H](c3ccccc3)O[C@@H]2COC(=O)CCC(C)=NOC[C@@H](O)COCc2ccco2)cc1`: the composite z-score is -1.31.
Compound `CC(C)[C@@H](OCc1ccccc1)[C@H](C)C=NOC[C@@H](O)[C@H]1O[C@@H]2OC(C)(C)O[C@@H]2[C@H]1O` came in with a composite z-score of 0.332.
For `O=C1C2=CC[C@H]3C(=O)N(Cc4ccccc4)C(=O)[C@H]3[C@H]2[C@H](O)[C@@H]2O[C@H]12`, the composite z-score was -0.134.
Take `COC(=O)[C@H](C)NC(=O)CCC1CC(OC(=O)NCc2ccc3c(c2)OCO3)CC2(CCCC(COC(=O)NCc3ccccc3)O2)O1` (stereo partly specified): the composite z-score was found to be 0.298.
Turning to `CC(C)CON=C1C[C@@H](O)[C@@H](O)[C@@H]2[C@@H]3C(=O)N(Cc4ccccc4)C(=O)[C@@H]3CC[C@H]12`, the composite z-score was found to be 0.0659.
`O=C1[C@H]2[C@H]3[C@H](O)[C@H](O)CC(=NO[C@@H]4O[C@H](CO)[C@@H](O)[C@H](O)[C@H]4O)[C@H]3CC[C@H]2C(=O)N1c1ccc(F)cc1F` displayed a composite z-score of 0.0816.
Compound `CC(=O)OC[C@H]1O[C@@H](ON=C2[C@H]3CCn4c(=O)n(-c5ccccc5)c(=O)n4[C@H]3[C@H](O)[C@@H]3O[C@H]23)[C@H](OC(C)=O)[C@@H](OC(C)=O)[C@@H]1OC(C)=O` showed a composite z-score of 0.196.
On to `C#CCCCON=C1C[C@@H](O)[C@@H](O)[C@@H]2[C@@H]3C(=O)N([C@@H](C)c4ccccc4)C(=O)[C@@H]3CC[C@@H]12`, for which the composite z-score worked out at 0.025.
Compound `O=C1[C@H]2[C@H]3[C@H](O)[C@H](O)CC(=NOC[C@@H](O)COCc4ccco4)[C@@H]3CC[C@H]2C(=O)N1C1CCCCC1` returned a composite z-score of 0.124.
On to `C[C@]12CCC3c4ccc(OCC5CO5)cc4CCC3C1CC[C@@H]2O` (stereo partly specified), for which the composite z-score is 0.201.
For `CCOC(=O)CCN1C(=O)[C@H]2[C@H]3[C@H](O)[C@H](O)CC(=NO[C@@H]4O[C@H](CO)[C@@H](O)[C@H](O)[C@H]4O)[C@H]3CC[C@H]2C1=O`, the composite z-score is -0.167.
`C=CCOCC1CN2[C@@H](CC[C@@H](C)[C@@H]2c2ccc(Br)cc2)C(=O)O1` (stereo partly specified): the composite z-score was -0.234.
For the compound `CO[C@H]1COC(=O)[C@H](C)COC(=O)[C@@H](OCc2ccccc2)C=C[C@@H]1C`, the composite z-score was -0.19.
`CC(C)=NOC(C)CN1CCCc2nc(C)c(C)cc21` (stereo unspecified) returned a composite z-score of 0.299.
